Outcome and Potency data for seven molecules are collected here from PubChem BioAssay (NCATS).

Results filed as inconclusive are left out. Activity calls are given as the source filed them. The call rests on the fitted dose curve; in most records, active means well fitted curve in the direction sought with a large enough effect; inconclusive means small, poorly fitted or top-dose-only effect, or another doubt; inactive means no such curve, though single readings can be large; an effect the other way counts as inactive or inconclusive.

Experiment [1] deals with Luciferin 4-monooxygenase (Photinus pyralis) (UniProt P08659). Kind of experiment: Biochemical firefly luciferase enzyme assay for NPC (AID 624030).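 Further: purified P. pyralis luciferase at 10 nM with luciferin and ATP substrate; nearly all actives have a fitted effect of over 70% in size.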 In outline: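 Counter-screen for direct inhibition of the luciferase enzyme by approved-drug library compounds, run at 10 nM enzyme in 50 mM Tris acetate (final). Luminescence was read within 5 min of enzyme-buffer addition and normalized to PTC124 versus DMSO (0%).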
Luciferin 4-monooxygenase (Photinus pyralis), sequence (P08659 whole entry, looked up): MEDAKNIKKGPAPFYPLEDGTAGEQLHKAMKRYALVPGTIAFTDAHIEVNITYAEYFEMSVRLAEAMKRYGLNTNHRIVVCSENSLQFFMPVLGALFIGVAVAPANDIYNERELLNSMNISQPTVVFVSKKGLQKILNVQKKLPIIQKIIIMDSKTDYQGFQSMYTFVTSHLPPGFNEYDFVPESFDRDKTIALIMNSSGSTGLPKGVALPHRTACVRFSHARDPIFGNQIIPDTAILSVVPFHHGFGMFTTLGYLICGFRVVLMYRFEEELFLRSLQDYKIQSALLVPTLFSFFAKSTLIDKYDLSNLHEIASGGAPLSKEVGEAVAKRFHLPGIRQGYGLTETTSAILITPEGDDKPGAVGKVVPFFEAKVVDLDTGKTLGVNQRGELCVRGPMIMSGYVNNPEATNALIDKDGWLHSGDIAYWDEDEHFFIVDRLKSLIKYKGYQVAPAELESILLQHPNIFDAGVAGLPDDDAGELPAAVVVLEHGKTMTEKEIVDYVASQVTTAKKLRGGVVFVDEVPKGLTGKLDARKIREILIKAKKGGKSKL

The nature of experiment [2]: S16 Schwann cell viability assay (CellTiter-Glo assay) (AID 624031). Further: nearly all actives have a fitted effect of over 70% in size. Further: potency means the concentration at half of the fitted maximal effect. In short, it runs like this: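 Luminescent ATP read-out (CellTiter-Glo) after 24 h compound exposure of native S16 rat Schwann cells at 37 °C. Signals were normalized between cell-free wells and DMSO-treated cells, set as 0% activity.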
(In ATP-based viability assays light output follows the ATP content of the culture.)

Experiment [3] in a line: S16 Schwann cell PMP22 intronic element firefly luciferase assay (AID 624032). Further: nearly all actives have a fitted effect of over 30% in size. Further: potency means the concentration at half of the fitted maximal effect. In short, it runs like this:
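Rat S16 Schwann cells stably carrying a PMP22 intronic element-driven Fluc reporter were seeded overnight, then exposed to compounds for 24 h at 37 °C. Luminescence was normalized to PTC124 (positive control) and DMSO (0% activity).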

A further experiment deals with C2A. Put plainly: qHTS profiling for inhibitors of Plasmodium falciparum proliferation (AID 504749). Further: nearly all actives have a fitted effect of over 60% in size. Further: potency means the concentration at half of the fitted maximal effect. The settings on record: P. falciparum in erythrocytes, SYBR Green DNA, 72 h; series mostly up to 12.8 µM. In outline: (§1)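 P. falciparum-infected erythrocytes (0.3% parasitemia, 2.5% hematocrit final) were exposed to compounds for 72 h at 37 C in 5% CO2, then lysed with SYBR Green buffer overnight at room temperature; parasite DNA fluorescence was normalized to artemisinin and DMSO controls.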

For a further experiment, the system named is CP250. Described as above. The note with it: P. falciparum in erythrocytes, SYBR Green DNA, 72 h; series mostly up to 12.8 µM. In short, it runs like this: as §1
The next experiment has as its system CP256. Described as above. The settings on record: P. falciparum in erythrocytes, SYBR Green DNA, 72 h; series mostly up to 12.8 µM. In short, it runs like this:
as §1

The next experiment has as its system CP297. The experiment is described as above. The note with it: P. falciparum in erythrocytes, SYBR Green DNA, 72 h; series mostly up to 12.8 µM. In outline:
as §1

The next experiment deals with CP329. The experiment is described as above. The settings on record: P. falciparum in erythrocytes, SYBR Green DNA, 72 h; series mostly up to 12.8 µM. In short, it runs like this: as §1
In the next experiment the test system is Dd2. The description is as above. The note with it: P. falciparum in erythrocytes, SYBR Green DNA, 72 h; series mostly up to 12.8 µM. In outline:
as §1

Another experiment concerns ECU. The description is as above. The settings on record: P. falciparum in erythrocytes, SYBR Green DNA, 72 h; series mostly up to 12.8 µM. In outline: as §1
A further experiment deals with FAB9. Described as above. The settings on record: P. falciparum in erythrocytes, SYBR Green DNA, 72 h; series mostly up to 12.8 µM. In short, it runs like this: as §1
For the next experiment, the system named is JCK. Described as above. The settings on record: P. falciparum in erythrocytes, SYBR Green DNA, 72 h; series mostly up to 12.8 µM. In outline:
as §1

The test system of another experiment is PAD. Described as above. The note with it: P. falciparum in erythrocytes, SYBR Green DNA, 72 h; series mostly up to 12.8 µM. In outline:
as §1

A further experiment deals with PC15. The experiment is described as above. The settings on record: P. falciparum in erythrocytes, SYBR Green DNA, 72 h; series mostly up to 12.8 µM. In short, it runs like this:
as §1

In the next experiment the test system is W2. Described as above. The settings on record: P. falciparum in erythrocytes, SYBR Green DNA, 72 h; series mostly up to 12.8 µM. In short, it runs like this:
as §1

Experiment [4] deals with Glutathione peroxidase 1 (Homo sapiens) (UniProt P07203). Kind of experiment: Primary qHTS Assay for Inhibitors of Recombinant Selenoprotein Glutathione Peroxidase 1 (GPX1) (AID 1845191). Further: nearly all actives have a fitted effect of over 65% in size. The note with it: outcome: dose series up to 48.8 µM unless noted. In outline: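 Recombinant GPX1 (10 nM final) was preincubated with compound for 30 min at room temperature, then reacted with 1 mM GSH, 0.5 mM CHP, 0.5 mM NADPH and 100 nM glutathione reductase; NADPH fluorescence (340/450 nm) was read at 0 and 15 min.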
Glutathione peroxidase 1 (Homo sapiens), sequence (P07203 whole entry, looked up): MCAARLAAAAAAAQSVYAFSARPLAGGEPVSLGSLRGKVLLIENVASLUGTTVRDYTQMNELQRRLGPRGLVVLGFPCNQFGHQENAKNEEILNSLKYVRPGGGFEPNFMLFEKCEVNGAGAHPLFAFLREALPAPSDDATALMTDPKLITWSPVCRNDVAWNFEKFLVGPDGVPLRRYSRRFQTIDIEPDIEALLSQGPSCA
(In general: In qHTS, concentration-response curves come from the screen itself.)

The nature of experiment [5]: HepG2 viability counterscreen (readout 2: ATP content) against the NCATS DSHEA and TCM libraries (AID 1794840).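 Further: HepG2 cells exposed to substances for about 24 h.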 In outline:
(§2)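 Cytotoxicity was assessed in HepG2 cells plated at 1,000 cells/well and exposed for about 24 hours to a concentration series. Protease activity and ATP content were measured sequentially in each well.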

Experiment [6] is described as follows: HepG2 viability counterscreen (readout 1: protease activity) against the NCATS DSHEA and TCM libraries (AID 1794841).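 Further: cells exposed to compounds for about 24 h before the protease read.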 In outline: as §2
A general note: The purpose of a counterscreen is to sort out artefacts and off-target activity.

Experiment [7] addresses Cytochrome P450 2D6 (Homo sapiens) (UniProt P10635). Kind of experiment: qHTS for inhibitors of CYP2D6 against the NCATS DSHEA and TCM libraries (AID 1919972). In short, it runs like this: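 Steps: enzyme plus luciferin substrate dispensed; test substances pinned; 15 min RT; 1x NADPH regenerating solution added, 30–45 min RT protected from light; detection reagent, 30 min RT; luminescence measured. Minus-enzyme wells as background.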

A short description of experiment [8]: KB-3-1 P-gp reporter qHTS against the NCATS DSHEA and TCM libraries (AID 1919975). In outline: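 72 h exposure of KB-3-1 cells (DMEM, 10% FBS) to DSHEA/TCM samples, concentration-response; cell viability measured as CellTiter-Glo luminescence after 30 min at room temperature.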

Cytochrome P450 2D6 (Homo sapiens), sequence (P10635 whole entry, looked up): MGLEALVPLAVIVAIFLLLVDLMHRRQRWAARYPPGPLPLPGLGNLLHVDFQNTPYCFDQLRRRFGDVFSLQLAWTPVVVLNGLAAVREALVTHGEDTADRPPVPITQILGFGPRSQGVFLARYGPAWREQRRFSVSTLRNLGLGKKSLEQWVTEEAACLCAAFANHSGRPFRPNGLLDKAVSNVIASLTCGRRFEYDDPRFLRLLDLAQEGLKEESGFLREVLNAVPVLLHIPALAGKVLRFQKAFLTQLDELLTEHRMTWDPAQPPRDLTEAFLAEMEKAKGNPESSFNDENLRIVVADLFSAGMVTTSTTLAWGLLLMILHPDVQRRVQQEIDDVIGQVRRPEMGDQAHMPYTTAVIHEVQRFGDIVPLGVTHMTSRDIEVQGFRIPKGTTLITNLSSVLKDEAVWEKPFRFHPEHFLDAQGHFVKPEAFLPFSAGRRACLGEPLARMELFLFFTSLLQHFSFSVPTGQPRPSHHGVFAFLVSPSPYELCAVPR

Take `Cc1cc(/C=C\c2ccc3cc(N(C)C)ccc3[n+]2C)c(C)n1-c1ccccc1`: the molecule was classed as inactive in [1]. Also, the Potency in experiment [2] was 15500 nM (active); in experiment [3] it was 30.9 nM (active); in the experiment with C2A it was 2510 nM (active); in the experiment with CP250 it was 2820 nM (active); in the experiment on CP256, 1580 nM (active); in the experiment with CP297, 2280 nM (active). The Potency was 2030 nM (active) with CP329; 398 nM (active) with Dd2; 2510 nM (active) in the experiment with ECU; 2000 nM (active) in the experiment on FAB9; 3160 nM (active) in the experiment on JCK; 3160 nM (active) in the experiment with PAD. For the same molecule, the Potency was 3550 nM (active) in the experiment on PC15 and 128 nM (active) in the experiment with W2.

Regarding `CN(C)CC/C=C1\c2ccccc2CSc2ccccc21`, the result in [1] and in experiment [4] was inactive. The Potency entry (in experiment [2]; in experiment [3]; in the experiment with C2A; with CP250; in the experiment with CP256; in the experiment with CP297) was “inactive” each time. Further, the Potency result in the experiment on CP329, with ECU, with FAB9, in the experiment on JCK, with PAD and in the experiment with PC15 was “inactive” in each case. Moreover, the Potency with Dd2 was 1780 nM (active); in the experiment on W2 it was 1280 nM (active).

Consider `O=c1cc(-c2ccc(O)cc2)oc2cc(O[C@H]3OC(CO)C(O)C(O)C3O)cc(O)c12` (stereo not given in full), for which the call in experiment [5], in experiment [6] and in experiment [8] was inactive. Moreover, in experiment [7], the Potency result was “inactive”.

Take `O=c1ccc2ccc(O)cc2o1`: the result in experiment [5], in experiment [6] and in experiment [8] was inactive. The Potency entry in [7] was “inactive”.

Consider `COc1cc2c(cc1OC)C1Cc3ccc(OC)c(OC)c3CN1CC2` (stereo not given), for which the result in [4] was inactive.

Regarding `CC(C)N1CCN(c2ccc(OC[C@@H]3CO[C@@](Cn4cncn4)(c4ccc(Cl)cc4Cl)O3)cc2)CC1`, the molecule was called inactive in [1] and in experiment [4]. Further, the Potency entry (in experiment [2]; in experiment [3]; with C2A; in the experiment on CP250; in the experiment with CP256; in the experiment on CP297) was “inactive” throughout. Moreover, the Potency result in the experiment with CP329, in the experiment with Dd2, in the experiment with ECU, with FAB9, in the experiment on JCK and in the experiment on PAD was “inactive” in each case. In addition, the Potency result in the experiment with PC15 and in the experiment with W2 was “inactive” in each case.

In the case of `NC(Cc1c[nH]c2ccccc12)C(=O)O` (stereo not given), the outcome in experiment [5], in experiment [6] and in experiment [8] was inactive. For the same molecule, in experiment [7], the Potency result was “inactive”.
